Data: PubChem BioAssay (NCI)
The panel holds about 83,000 compounds, 20% with a hit somewhere; the sample as a whole holds those more often.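 Activity criterion: percent growth below 10, measured after cells in 96-well plates were exposed to a single compound concentration for 48 hours.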 Unmarked numbers belong to inactive results. Active and inactive are the calls of the source.

How the values were obtained:
Test in all cases: NCI-60 one-dose screen, 48 h (100 = growth as untreated, 0 = no growth, -100 = all killed)
Settings in all cases: 10 µM
DU-145 prostate = tested on: DU-145 prostate
K-562 leukemia = tested on: K-562 leukemia
MALME-3M melanoma = tested on: MALME-3M melanoma
MDA-MB-231 breast = tested on: MDA-MB-231 breast
RXF 393 renal = tested on: RXF 393 renal
SF-268 CNS = tested on: SF-268 CNS
SF-295 CNS = tested on: SF-295 CNS
UACC-257 melanoma = tested on: UACC-257 melanoma
M14 melanoma = tested on: M14 melanoma
HCT-15 colon = tested on: HCT-15 colon
SNB-19 CNS = tested on: SNB-19 CNS
U251 CNS = tested on: U251 CNS
PC-3 prostate = tested on: PC-3 prostate
SK-MEL-5 melanoma = tested on: SK-MEL-5 melanoma
UACC-62 melanoma = tested on: UACC-62 melanoma
LOX IMVI melanoma = tested on: LOX IMVI melanoma
SK-MEL-28 melanoma = tested on: SK-MEL-28 melanoma
SF-539 CNS = tested on: SF-539 CNS
HT29 colon = tested on: HT29 colon
SNB-75 CNS = tested on: SNB-75 CNS

| Structure (SMILES) | growth (DU-145 prostate) | growth (K-562 leukemia) | growth (MALME-3M melanoma) | growth (MDA-MB-231 breast) | growth (RXF 393 renal) | growth (SF-268 CNS) | growth (SF-295 CNS) | growth (UACC-257 melanoma) | growth (M14 melanoma) | growth (HCT-15 colon) | growth (SNB-19 CNS) [%] | growth (U251 CNS) | growth (PC-3 prostate) | growth (SK-MEL-5 melanoma) | growth (UACC-62 melanoma) | growth (LOX IMVI melanoma) | growth (SK-MEL-28 melanoma) | growth (SF-539 CNS) | growth (HT29 colon) | growth (SNB-75 CNS) |
| --- | --- | --- | --- | --- | --- | --- | --- | --- | --- | --- | --- | --- | --- | --- | --- | --- | --- | --- | --- | --- |
| Cc1cc(SCc2ccccc2)nc(N)n1 | 104% | 105% | -0.674% (active) | 107% | 124% | 100% | 102% | 125% | 115% | 104% | 92.1 | 118% | 111% | 117% | 87.5% | 103% | 106% |  |  |  |
| CCNc1nc(C(F)(F)F)nc2c1sc(=S)n2-c1ccccc1 | 101% | 103% | 144% | 85.1% | 100% | 105% | 94% |  | 108% | 94.7% | 107 | 93.3% |  | 87.6% | 93.9% | 88.6% | 112% | 101% | 88.8% | 99.2% |
| O=S(=O)(NCCCNc1nccc(-c2cn(-c3ccccc3)nc2-c2ccc(Cl)c(O)c2)n1)c1ccccc1 | 81.4% | 65% | 125% | 71.6% | 74.2% | 68.5% | 63.2% |  | 60.7% | 51.3% | 86.1 | 59.4% |  | 46.1% | 59.1% | 63.1% | 84.5% | 88.9% | 60.5% | 80.5% |
| CCn1cc(CNc2ccc(C(=O)Nc3ccc4ccccc4c3)cc2)c(C)n1 | 61.2% | 59.5% | 62.5% | 83.8% | 86% | 76.4% | 64.2% |  | 45.1% | 55.8% | 77.6 | 84.5% |  | -31.5% (active) | 60% | 62.5% | 77.8% | 83.3% | 75.7% | 71.8% |
| COc1cc2c3c(n([C@H]4CCOC4)c(=O)c2cc1OC)-c1cc2c(cc1C3=O)OCO2 | 19.8% | 59.6% | 78% | 91.8% | 41.7% | 31.7% | -5.69% (active) |  | 23% | 56.1% | 31.2 | 11.9% |  | 7.91% (active) | 11.3% | 4.78% (active) | 72% | 1% (active) | 40.9% | 31.9% |
| N#Cc1c(-c2ccc(Cl)cc2)cc(-c2cc(O)ccc2O)nc1N | 21.7% | 29.1% | 30.2% | -5.89% (active) | 15.7% | 31.9% | 75.6% |  | 2.5% (active) | 43.8% | 26.5 | -26.5% (active) |  | -79.9% (active) | -25.6% (active) | -56.2% (active) | 18.4% | -1.42% (active) | 87.3% | 32.8% |
| Nc1nc(Cn2c(-c3nonc3N)nc3ccccc32)nc(N2CCCCC2)n1 | 99% | 49.3% |  | 84.8% | 87.7% | 95.6% | 96.7% | 93.1% | 98.4% | 84.8% | 87 | 96.9% | 78% | 83.2% | 84.3% | 90% | 95% | 101% | 105% | 76.4% |
| CN1CCN(CCCn2c(=O)c3sc4ncccc4c3n3nnc(-c4ccccc4)c23)CC1 | 31.5% | -32.5% (active) |  | -45.5% (active) | -68.3% (active) | -10.8% (active) | -76.1% (active) | -88.8% (active) | -82.7% (active) | 7.72% (active) | 23.3 | -81.8% (active) | 46.5% | -96.3% (active) | -88% (active) | -90.8% (active) | -92.6% (active) | -90.5% (active) | -54.1% (active) | -24.7% (active) |
| CCOC(=O)Cn1c(=O)c2sc3ncccc3c2n2nnc(-c3ccccc3)c12 | 119% | 96.4% |  | 87.2% | 112% | 112% | 110% | 108% | 99% | 107% | 101 | 104% | 94.8% | 104% | 90.5% | 97.4% | 104% | 105% | 107% | 77.2% |
| COC1=CC(=O)OC(c2ccc(OC)cc2)C1 (stereo not given) | 113% | 130% |  | 100% | 113% | 96.5% | 91.7% | 104% | 122% | 121% | 104 | 117% | 105% | 106% | 101% | 94.9% | 123% | 104% | 110% | 86.3% |
| Cc1cn(-c2cccc(NC(=O)c3ccc(C)c(Nc4nccc(-c5cccnc5)n4)c3)c2)cn1 | 13.3% | -22.5% (active) | 42% | -48.5% (active) | -49.5% (active) | 15.8% |  | 29.1% | 22.6% |  | 51.2 |  | 34.4% | 40.2% | 3.99% (active) | -65.5% (active) | -37.6% (active) | -33.3% (active) | -43.4% (active) | -45% (active) |
| CCCCN1C(=O)CC(SC2CC(=O)N(CCCC)C2=O)C1=O (stereo not given) | 103% | 118% |  | 108% | 122% | 101% | 109% | 98.6% | 113% | 120% | 99.5 | 107% | 99.4% | 104% | 96.6% | 95% | 121% | 105% | 76.1% | 87.4% |
| COc1ccc(-c2nn(-c3cccc(Cl)c3)cc2C=C(C#N)C#N)cc1 | 3.57% (active) | -13.2% (active) | 17.7% | -40.3% (active) | -5.72% (active) | 13.3% |  | 38.5% | -18% (active) |  | 16.6 |  | 12.6% | 5.8% (active) | 11.1% | -66.5% (active) | 17.2% | 2.34% (active) | -14.9% (active) | 3.23% (active) |
| COc1ccc2c(c1)C(=O)/C(=C/c1cccc(OCC(=O)c3ccc([N+](=O)[O-])cc3)c1)CO2 | 63.4% | -81.2% (active) | 30.4% | 60.9% |  | 62.8% | 43.3% | -49.4% (active) | 8.08% (active) | -37.6% (active) | 90.1 | 22.4% | 22.5% | 15.8% | 46.7% | -100% (active) | 43.9% | 27.8% | 6.81% (active) | 55.5% |
| CC(C)c1ccc(C(C)C(=O)N(CC2=C(C(C)c3ccccn3)c3ccccc3C2)C(C)C)cc1 (stereo not given) | 57.6% | 24.5% |  | 48.4% | 45.6% | 46% | 25.6% | 49.3% | 48.1% | 30.3% | 58.2 | 36% | 17.9% | 30.2% | 53.4% | 31.1% | 79.7% | 61.4% | 22.3% | 49.3% |
| CCn1c(CSc2nc3ccccc3c(=O)n2CCc2ccccc2)n[nH]c1=S | 113% | 71.6% | 97.2% | 82.8% | 85.2% | 98.4% |  | 88.5% | 88.8% |  | 106 |  | 83.9% | 82.4% | 85.2% | 74.2% | 106% | 99.8% | 88.2% | 107% |
| O=C(COc1cccc(/C=C2\CSc3ccccc3C2=O)c1)c1ccc(Cl)cc1 | 94.9% | -76.8% (active) | -61.9% (active) | 68.8% |  | 29.9% | -28.1% (active) | -47% (active) | -34.7% (active) | -49.7% (active) | 60.8 | -97.9% (active) | -39.6% (active) | -94.4% (active) | -73.9% (active) | -100% (active) | -81.7% (active) | 50.6% | -86.3% (active) | 94.6% |
